In PubChem BioAssay (Tox21) one finds outcome and Potency data, which are given here for 8 compounds.

The nature of experiment [1]: qHTS assay to identify small molecule agonists of the constitutive androstane receptor (CAR) signaling pathway - cell viability counter screen (AID 1224836). Also: series mostly up to about 92 µM; nearly all actives have a fitted effect of over 45% in size. A digest of the protocol:
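Fluorescence from CellTiter-Fluor indicates live cells after 23 h exposure. The human hepatoma line expresses hCAR and a CYP2B6-2.2kb reporter. Incubation medium contains 0.75 uM PK11195 (final).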
In general terms: In qHTS, concentration-response curves come from the screen itself.

Experiment [2] in a line: qHTS assay to identify small molecule antagonists of the constitutive androstane receptor (CAR) signaling pathway - cell viability counter screen (AID 1224837). Also: series mostly up to about 92 µM; nearly all actives have a fitted effect of over 45% in size. A digest of the protocol:
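Cytotoxicity counter-screen: CellTiter-Fluor fluorescence after 23 h compound exposure (15-point qHTS) in double-stable HepG2-CYP2B6-hCAR cells, with 50 nM CITCO added.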

The target of experiment [3] is Nuclear receptor subfamily 1 group I member 3 (Homo sapiens) (UniProt Q14994). The experiment can be described thus: qHTS assay to identify small molecule antagonists of the constitutive androstane receptor (CAR) signaling pathway (AID 1224838).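 Also: HepG2 cells stably expressing hCAR with CYP2B6 luciferase reporter stimulated by CITCO; nearly all actives have a fitted effect of over 40% in size.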 The gist of the method:
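Antagonism measured as luciferase signal (ONE-Glo, 30 min, room temperature) in CAR-stimulated cells: HepG2-CYP2B6-hCAR double-stable line exposed 24 hr at 37 C to compound in a 15-point series plus 50 nM CITCO.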

For experiment [4] the target is unchanged. The experiment is described as follows: qHTS assay to identify small molecule agonists of the constitutive androstane receptor (CAR) signaling pathway (AID 1224839).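 Also: HepG2 cells stably carrying human CAR and a CYP2B6 luciferase reporter; series mostly up to about 92 µM; nearly all actives have a fitted effect of over 15% in size.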 A digest of the protocol: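 Stable hCAR/CYP2B6-2.2kb HepG2 line in DMEM with 10% FBS; compounds (15 concentrations) and 0.75 uM PK11195 final, 24 h at 37 C/5% CO2, then ONE-Glo luminescence after 30 min.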

Experiment [5] in a line: qHTS assay to identify small molecule antagonists of the estrogen related receptor signaling pathway with the pleiotropic PPARgamma coactivator (PGC) from Tox21 10K library - cell viability counter screen (AID 1224840; active = well fitted cell-killing curve with a large enough effect in the repeat runs, not every such curve was filed as active; also: nearly all actives have a fitted effect of over 40% in size). The gist of the method: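 Counter-screen for cytotoxicity: after 17.5 h compound exposure at 37 C, CellTiter-Fluor reagent added to PGC/ERR cells for 30 min and fluorescence read. Cells were seeded at 2,000 per well 6 h before dosing.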

Experiment [6] has as its target Thyrotropin receptor (Homo sapiens) (UniProt P16473). The experiment is described as follows: qHTS assay to identify small molecule agonists of the thyroid stimulating hormone receptor (TSHR) signaling pathway (AID 1224843; calls by dose curve; also: nearly all actives have a fitted effect of over 45% in size). A digest of the protocol:
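Agonist activity read as cAMP rise via d2/cryptate HTRF competition, 1 h room-temperature detection, in HEK293 cells expressing TSHR. Fifteen-point titrations, each run in triplicate, with a 30 min room-temperature incubation beforehand.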

Experiment [7] is described as follows: qHTS assay to identify small molecule agonists of the hypoxia (HIF-1) signaling pathway - cell viability counter screen (AID 1224844; calls by dose curve; also: nearly all actives have a fitted effect of over 50% in size). The gist of the method: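 Cytotoxicity measured by CellTiter-Glo ATP luminescence in the wells also read for beta-lactamase signal. Cells were HRE-bla ME-180 (2,000/well, 0.5% dialyzed FBS), exposed to compounds for 17 h at 37C.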

Experiment [8] is described as follows: qHTS assay to identify small molecule agonists of H2AX (AID 1224845; active = well fitted activation curve with a large enough effect in the signal ratio in the repeat runs, not every such curve was filed as active; the % refers to the signal ratio). A digest of the protocol:
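Phospho-H2AX Ser139 measured by HTRF (ex 320 nm; em 665 and 620 nm) after 24 hr antibody incubation. Compounds, 15 concentrations, 0.76% DMSO, were applied to CHO-K1 cells for 3hr at 37C before lysis.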

Experiment [9] can be described thus: qHTS assay to identify small molecule agonists of the hypoxia (HIF-1) signaling pathway (AID 1224846; active = well fitted activation curve with a large enough effect in the signal ratio in the repeat runs, not every such curve was filed as active; the % refers to the signal ratio). The gist of the method:
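Compounds added to ME-180 cells carrying hypoxia-response-element beta-lactamase reporter (0.5% dialyzed FBS, 5 h preplating), 17 h at 37C; agonist activity detected by CCF4-AM B/G FRET read-out.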

Experiment [10] in a line: qHTS assay to identify small molecule agonists of H2AX - cell viability counter screen (AID 1224847; calls by dose curve; also: top concentration of the series differs between compounds; nearly all actives have a fitted effect of over 30% in size). A digest of the protocol:
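Viability of CHO-K1 (wild type) cells after 3 hr compound exposure was measured by CellTiter-Glo luminescence.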

Experiment [11] in a line: qHTS RealTime-Glo MT Cell Viability Assay in HepG2 cells - 24 hour (AID 1224867). Also: nearly all actives have a fitted effect of over 50% in size. The gist of the method:
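qHTS, HepG2, 600 cells/well, RealTime-Glo (NanoLuc + prosubstrate) added with cells; 5 h preincubation; DMSO compound addition; 37 C; luminescence at 0/8/16/24/32/40 h.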

The nature of experiment [12]: qHTS RealTime-Glo MT Cell Viability Assay in HEK293 cells - 32 hour (AID 1224868). Also: nearly all actives have a fitted effect of over 50% in size. Also: potency is read from the fitted curve at half-maximal effect. A digest of the protocol: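 Assay medium contained NanoLuc luciferase plus cell-permeant prosubstrate, added with HEK293 cells at 600 cells/well. After 5 h at 37 C/5% CO2 compounds were added; plates stayed at 37 C for 40 h with serial luminescence reads.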
Experiment [13] can be described thus: A CellTox Green Cytotoxicity Assay to monitor cytotoxicity in HEK293 cells - 0 hour (AID 1224869). Also: nearly all actives have a fitted effect of over 50% in size. A digest of the protocol: (§1)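 Fluorescence from a DNA-binding dye excluded by viable cells was measured repeatedly in the same HEK293 wells (600 cells/well) during continuous compound exposure at 37 C. Each assay gives one read point: 0, 8, 16, 24, 32 or 40 h.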

The nature of experiment [14]: qHTS RealTime-Glo MT Cell Viability Assay in HepG2 cells - 40 hour (AID 1224870). Also: nearly all actives have a fitted effect of over 50% in size. The gist of the method:
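Real-time viability: cells seeded at 600 per well together with NanoLuc and cell-permeant prosubstrate, compounds added after 5 h incubation. Luminescence tracked at 0, 8, 16, 24, 32 and 40 h of exposure.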

The nature of experiment [15]: A CellTox Green Cytotoxicity Assay to monitor cytotoxicity in HEK293 cells - 40 hour (AID 1224871). Also: nearly all actives have a fitted effect of over 45% in size. Also: potency is read from the fitted curve at half-maximal effect. A digest of the protocol:
as §1

Experiment [16] can be described thus: qHTS assay to identify small molecule antagonists of the estrogen related receptor (ERR) signaling pathway from Tox21 library (AID 1224848). Also: nearly all actives have a fitted effect of over 50% in size. A digest of the protocol: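 Luciferase luminescence (ONE-Glo, 30 min room temperature) was the read-out. Cells of the NTP-supplied ERR line, 2,000 per well, were given 6 h at 37 C before compound addition in DMSO and 18 h exposure at 37 C.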

Experiment [17] can be described thus: qHTS assay to identify small molecule agonists of the estrogen related receptor (ERR) signaling pathway from Tox21 library (AID 1224849; calls by dose curve; also: nearly all actives have a fitted effect of over 15% in size). A digest of the protocol:
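Luminescent agonist read-out (One-Glo, 30-minute room-temperature incubation) following 18-hour compound treatment at 37 C of the ERR cell line, which had been plated 6 hours before dosing.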

Experiment [18] in a line: qHTS assay to identify small molecule antagonists of the estrogen related receptor signaling pathway with the pleiotropic PPARgamma coactivator (PGC) from Tox21 10K library (AID 1224841; call rule not given here). A digest of the protocol: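 Luminescence (One-Glo, 30 min at room temperature) after 18 h compound treatment at 37 C of PGC/ERR reporter cells plated at 2,000 cells/well and settled 6 h beforehand.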

Experiment [19] is described as follows: qHTS assay to identify small molecule agonists of the estrogen related receptor signaling pathway with the pleiotropic PPARgamma coactivator (PGC) from Tox21 10K library (AID 1224842). Also: nearly all actives have a fitted effect of over 15% in size. The gist of the method:
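Luminescence from One-Glo (30 min, room temperature) measured after PGC/ERR cells had 18 h at 37 C with pinned compound (23 nL in DMSO). Cells had been seeded at 2,000 per well and pre-incubated 6 h.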

The target in experiment [20] is Luciferin 4-monooxygenase (Photinus pyralis) (UniProt P08659). The experiment can be described thus: qHTS assay to identify small molecule inhibitors of firefly luciferase (AID 1224835). Also: series mostly up to about 120 µM; nearly all actives have a fitted effect of over 25% in size. The gist of the method:
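Inhibition of purified Photinus luciferase is measured by luminescence. Substrate levels (D-luciferin, ATP) sit at their KM values. Each compound is tested in a concentration series.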

A number with no mark means an inactive call. Records with an inconclusive call do not appear. Active and inactive are the calls of the source. Unless noted, calls follow the shape of the dose curve; as a rule, active = well fitted curve in the direction sought with a large enough effect in the repeat runs; inconclusive = weak or mixed curves; inactive = no such curve, though single readings can be large; an effect the other way counts as inactive or inconclusive.

Nuclear receptor subfamily 1 group I member 3 (Homo sapiens), sequence (Q14994 whole entry, looked up): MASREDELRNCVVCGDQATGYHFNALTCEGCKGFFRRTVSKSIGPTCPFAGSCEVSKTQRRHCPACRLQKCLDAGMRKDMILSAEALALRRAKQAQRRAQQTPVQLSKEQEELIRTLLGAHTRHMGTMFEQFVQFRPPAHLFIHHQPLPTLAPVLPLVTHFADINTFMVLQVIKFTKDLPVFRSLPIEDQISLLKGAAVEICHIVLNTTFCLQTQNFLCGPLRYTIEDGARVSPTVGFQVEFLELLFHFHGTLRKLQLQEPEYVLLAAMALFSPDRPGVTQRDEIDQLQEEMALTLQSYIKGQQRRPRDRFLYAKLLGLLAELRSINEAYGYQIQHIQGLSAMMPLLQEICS
Thyrotropin receptor (Homo sapiens), sequence (P16473 whole entry, looked up): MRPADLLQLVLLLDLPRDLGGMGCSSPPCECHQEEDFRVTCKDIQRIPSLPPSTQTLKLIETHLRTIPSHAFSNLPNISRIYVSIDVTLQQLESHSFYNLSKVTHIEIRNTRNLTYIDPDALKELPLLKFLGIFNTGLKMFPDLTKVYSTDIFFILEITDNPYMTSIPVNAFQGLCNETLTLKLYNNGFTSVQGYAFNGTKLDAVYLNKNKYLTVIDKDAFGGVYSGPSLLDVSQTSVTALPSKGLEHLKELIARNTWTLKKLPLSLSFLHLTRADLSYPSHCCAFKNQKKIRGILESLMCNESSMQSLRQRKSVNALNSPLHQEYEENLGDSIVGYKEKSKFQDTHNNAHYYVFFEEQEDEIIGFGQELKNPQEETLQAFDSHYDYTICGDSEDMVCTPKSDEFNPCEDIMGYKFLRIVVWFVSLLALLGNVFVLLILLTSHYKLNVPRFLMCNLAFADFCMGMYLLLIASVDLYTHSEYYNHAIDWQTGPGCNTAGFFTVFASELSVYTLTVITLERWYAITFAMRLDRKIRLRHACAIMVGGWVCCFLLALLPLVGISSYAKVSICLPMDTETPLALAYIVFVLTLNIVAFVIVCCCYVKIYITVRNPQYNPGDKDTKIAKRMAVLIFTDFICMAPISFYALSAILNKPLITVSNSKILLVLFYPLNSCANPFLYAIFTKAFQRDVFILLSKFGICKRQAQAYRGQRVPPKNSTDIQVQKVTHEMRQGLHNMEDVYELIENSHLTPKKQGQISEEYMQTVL
Luciferin 4-monooxygenase (Photinus pyralis), sequence (P08659 whole entry, looked up): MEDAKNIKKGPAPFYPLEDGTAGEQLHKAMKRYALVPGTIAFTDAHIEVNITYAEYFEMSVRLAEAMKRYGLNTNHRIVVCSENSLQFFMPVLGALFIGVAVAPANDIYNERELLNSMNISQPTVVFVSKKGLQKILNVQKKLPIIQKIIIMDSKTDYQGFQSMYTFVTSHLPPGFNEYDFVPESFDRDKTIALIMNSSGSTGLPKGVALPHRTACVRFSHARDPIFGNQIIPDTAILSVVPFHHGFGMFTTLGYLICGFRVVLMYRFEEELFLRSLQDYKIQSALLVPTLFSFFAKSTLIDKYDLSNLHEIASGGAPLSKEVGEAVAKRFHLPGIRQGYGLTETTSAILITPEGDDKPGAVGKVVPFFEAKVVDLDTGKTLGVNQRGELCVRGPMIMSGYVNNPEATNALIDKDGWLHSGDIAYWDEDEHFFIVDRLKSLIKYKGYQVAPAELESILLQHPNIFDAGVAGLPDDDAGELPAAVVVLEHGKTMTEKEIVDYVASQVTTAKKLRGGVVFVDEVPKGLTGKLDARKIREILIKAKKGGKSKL

For `C1CCC2=NCCCN2CC1`, the result in experiment [1], in [2], in experiment [5], in [9], in experiment [10] and in [11] was inactive. In experiment [13], the compound was classed as inactive. Moreover, the Potency result in experiment [3], in experiment [4], in [6], in experiment [7], in experiment [8] and in experiment [12] was “inactive” in each case. Besides, the Potency entry in [14] and in experiment [15] was “inactive” in each case.
Regarding `O=C1NC(=O)C2CC=CCC12` (stereo unspecified), the compound was called inactive in experiment [1], in experiment [2], in [5], in [9], in experiment [10] and in experiment [17]. Moreover, the outcome in experiment [11] and in experiment [13] was inactive. The Potency result in experiment [3], in experiment [4], in [6], in [7], in experiment [8] and in experiment [16] was “inactive” throughout. Moreover, the Potency result in experiment [12], in [14] and in experiment [15] was “inactive” in each case.
On to `c1ccc(CCc2ccccc2)cc1`, for which the result in experiment [1], in experiment [2], in experiment [9], in experiment [17], in experiment [11] and in experiment [13] was inactive. Moreover, the Potency result in [3], in experiment [4], in experiment [18], in experiment [19], in experiment [7] and in experiment [8] was “inactive” throughout. For the same compound, the Potency entry in experiment [16], in [12] and in [14] was “inactive” in each case. Further, in [15], the Potency is 38.9 µM (active).
`Cc1ccc(-c2ccccc2C#N)cc1`: the call in experiment [1], in experiment [2], in experiment [5], in experiment [9] and in experiment [11] was inactive. The Potency result in experiment [3], in experiment [4], in experiment [6], in [7], in [8] and in experiment [12] was “inactive” throughout. Moreover, the Potency entry in [14] and in [15] was “inactive” throughout.
For the compound `Cc1ccc(C(=O)Nc2ccc(S(=O)(=O)O)c3cc(S(=O)(=O)O)cc(S(=O)(=O)O)c23)cc1NC(=O)c1cccc(NC(=O)Nc2cccc(C(=O)Nc3cc(C(=O)Nc4ccc(S(=O)(=O)O)c5cc(S(=O)(=O)O)cc(S(=O)(=O)O)c45)ccc3C)c2)c1`, the compound was classed as inactive in [1], in [2], in experiment [9], in [10], in [17] and in experiment [11]. The Potency result in [18], in experiment [19], in experiment [6], in experiment [7], in experiment [8] and in experiment [16] was “inactive” throughout. The Potency result in [12] and in [14] was “inactive” in each case.
On to `CC(N)C12CC3CC(CC(C3)C1)C2` (stereo unspecified), for which the Potency result in experiment [20], in [6], in experiment [7], in experiment [8], in [12] and in experiment [14] was “inactive” in each case. Also, the Potency entry in experiment [15] was “inactive”. Besides, the call in experiment [2], in [5], in [9], in [10], in experiment [11] and in experiment [13] was inactive.
For the compound `CC(=O)O[C@@]12CO[C@@H]1C[C@H](O)[C@@]1(C)C(=O)[C@H](O)C3=C(C)[C@@H](OC(=O)[C@H](O)[C@@H](NC(=O)OC(C)(C)C)c4ccccc4)C[C@@](O)([C@@H](OC(=O)c4ccccc4)[C@H]21)C3(C)C`, the Potency result in experiment [20], in experiment [7], in experiment [14] and in experiment [15] was “inactive” in each case. Besides, the call in [1], in experiment [10], in experiment [11] and in experiment [13] was inactive. For the same compound, in experiment [12], the Potency was 47.7 nM (active).
Consider `CC(=O)c1ccc2ccccc2c1`, for which the result in experiment [1], in [2], in experiment [5], in experiment [9], in experiment [10] and in experiment [11] was inactive. The compound was classed as inactive in experiment [13]. Besides, the Potency entry in [3], in experiment [4], in [7], in experiment [8], in experiment [12] and in experiment [14] was “inactive” in each case. In addition, in experiment [15], the Potency result is “inactive”.
